Compounds with a hit are over-represented: about 0.78% of the library has one in this group of screens.
RGS7-Gao – regulators of human RGS7-Galphao interaction; P09471; Multiplexed bead flow cytometry, RGS7-Galphao binding; actives lie on both sides; binding response (% of control), % at 10 µM; 220,000 compounds, 0.35% hits; AID 1439; in the data active = binding response below about 49% or above about 150%; inconclusive = no clear call, values can overlap the other calls; inactive = in between;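 note: fluorescent Galphao held in activated GDP-AlF4 state binding bead-coupled RGS7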
Target sequence (P09471 whole entry, looked up): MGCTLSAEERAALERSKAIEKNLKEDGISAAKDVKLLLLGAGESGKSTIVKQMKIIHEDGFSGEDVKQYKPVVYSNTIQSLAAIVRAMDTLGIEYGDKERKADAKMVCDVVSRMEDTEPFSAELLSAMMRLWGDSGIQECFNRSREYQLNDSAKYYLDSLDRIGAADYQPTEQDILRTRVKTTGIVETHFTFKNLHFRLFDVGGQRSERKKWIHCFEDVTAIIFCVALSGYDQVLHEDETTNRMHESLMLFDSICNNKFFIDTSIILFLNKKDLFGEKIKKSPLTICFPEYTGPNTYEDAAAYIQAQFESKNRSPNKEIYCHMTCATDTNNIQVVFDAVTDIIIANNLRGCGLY
RGS8-Gao – regulators of human RGS8-Galphao interaction | 220,000 compounds, 0.34% hits | P09471 | response (percent of control binding), % at 10 µM | multiplexed bead flow cytometry, RGS8-Galphao binding; actives lie on both sides; in the data active = response below about 60% or above about 140%; inactive = in between;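 note: Galphao activated as the GDP aluminium fluoride complex binding bead-coupled RGS8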
RGS16-Gao – modulates binding between human RGS16 and Galphao | O15492+P09471 | bead-based flow cytometry RGS16-Galphao binding, fluorescence; actives lie on both sides | binding response (% of control), % at 10 µM | 220,000 compounds, 0.38% hits;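 note: Galphao activated by GDP with aluminum fluoride before binding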
RGS4-Gao reg – modulates binding of RGS4 to human Galphao. 220,000 compounds, 0.33% hits. binding response (% of control), % at 10 µM. Multiplexed bead flow cytometry; actives lie on both sides; in the data active = binding response below about 49% or above about 150%; inactive = in between;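 note: fluorescent Galphao activated with aluminum fluoride binding bead-coupled RGS4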
RGS-Gao – modulates binding between human RGS4 and Galphao; 1,600 compounds, 99% hits; shares compounds with RGS16-Gao; multiplexed bead flow cytometry, RGS–Galpha-o binding; RGS4–Galpha-o binding response, % at 10 µM;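 note: fluorescently labeled Galpha-o bound to GDP with aluminium fluoride binding biotinylated RGS beads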
Avidin counter – interferes with biotinylated probe binding to avidin beads. shares compounds with RGS16-Gao. streptavidin beads, fluorescein-biotin binding, flow cytometry. inhibition, % at 10 µM. 1,700 tested, under 10 active;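 active = inhibition above 50%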;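 note: median green fluorescence of gated singlet beads compared with DMSO control wells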
RGS8-Gao single – confirmation of regulators of human RGS8-Galphao interaction; binding response (% of control), % at 10 µM; shares compounds with RGS16-Gao; bead-based flow cytometry RGS8-Galphao binding, fluorescence; actives lie on both sides; 1,700 compounds, 3% hits; AID 1836; in the data active = binding response below about 72% or above about 130%; inactive = in between;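 note: Galphao activated as GDP AlF4 complex before binding bead RGS8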
RGS7-Gao confirm – RGS7-Galphao interaction regulation, single point confirmation; 1,700 compounds, 7.8% hits; shares compounds with RGS16-Gao; bead-based flow cytometry RGS7-Galphao binding; actives lie on both sides; AID 1837; response (percent of control binding), % at 10 µM; in the data active = response below about 75% or above about 130%; inactive = in between;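 note: fluorescent Galphao activated with GDP and aluminum fluoride binding bead-coupled RGS7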
RGS16-Gao conf – confirmation of regulators of human RGS16-Galphao interaction; response (% of control binding), % at 10 µM; AID 1838; 1,700 compounds, 4% hits; shares compounds with RGS16-Gao; bead-based flow cytometry, RGS16-Galphao binding; actives lie on both sides; in the data active = response below about 74% or above about 130%; inactive = in between;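 note: Galphao activated as the GDP aluminium fluoride complex binding bead-coupled RGS16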
RGS4-Gao single – confirmation of regulators of human RGS4-Galphao interaction. shares compounds with RGS16-Gao. RGS4-Galphao binding, multiplexed bead flow cytometry; actives lie on both sides. binding response (% of control), % at 10 µM. 1,700 compounds, 4% hits; in the data active = binding response below about 74% or above about 130%; inactive = in between
RGS19-Gao single – confirmation of regulators of human RGS19-Galphao interaction | shares compounds with RGS16-Gao | bead-based flow cytometry RGS19-Galphao binding; actives lie on both sides | response (percent of control binding), % at 10 µM | 1,700 compounds, 5% hits; in the data active = response below about 50% or above about 160%; inactive = in between
Target sequence (P09471 whole entry, looked up): as above
Target sequence (P49795 whole entry, looked up): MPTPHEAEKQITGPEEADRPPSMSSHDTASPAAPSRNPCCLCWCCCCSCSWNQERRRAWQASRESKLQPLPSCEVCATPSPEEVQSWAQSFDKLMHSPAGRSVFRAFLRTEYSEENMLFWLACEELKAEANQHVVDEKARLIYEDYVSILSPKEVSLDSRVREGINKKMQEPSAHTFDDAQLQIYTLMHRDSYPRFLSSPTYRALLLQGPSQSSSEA
A number is an active result; . = inactive; ? = inconclusive; / = no result given; [ ] = dose if it differs, or a comment. Unless noted, the rule behind the calls is not given here.

SMILES	RGS7-Gao	RGS8-Gao	RGS16-Gao	RGS4-Gao reg	Avidin counter	RGS8-Gao single	RGS7-Gao confirm	RGS16-Gao conf	RGS4-Gao single	RGS19-Gao single	others
COc1ccc(CN(C)C2c3ccccc3-c3ccccc32)cc1	.	.	186.4[activator]	.	.	.	.	.	.	.	RGS-Gao=113.9
O=C(O)[C@H]1Cc2ccccc2CN1S(=O)(=O)c1ccc(F)cc1	?	.	.	.	.	.	.	.	.	.
O=C(CSc1nnc(Cc2ccccc2)o1)N1CCCc2ccccc21	.	.	/	.	.	.	.	.	.	.
Cc1ccc(C(=O)Nc2nc(COc3ccccc3)cs2)s1	/	/	/	/	.	.	.	.	.	.
COc1cc(/C=N/NC(=O)Cn2ccc(C(F)(F)F)n2)cc(OC)c1OC	23.3	20.0	14.2	31.1	.	.	.	.	.	.
CCCCN(CCCC)S(=O)(=O)c1ccc(NC(=O)c2cccs2)cc1	.	.	.	.	/	/	/	/	/	/
CCOc1ccc(-n2nc3c(SCCN4CCCC4)nnc(C)c3c2C)cc1	210[activator]	.	202[activator]	183[activator]	.	.	.	.	.	.
C/C(=N\NC(=O)c1cc(C(C)C)[nH]n1)c1ccco1	.	.	190[activator]	.	.	.	.	.	.	.	RGS-Gao=102
CC(=O)N(c1ccccc1C)C1CCCC1	.	.	.	.	/	/	/	/	/	/
C=CCn1c(SCC(=O)c2[nH]c(C)c(C(=O)OCC)c2C)nc2scc(-c3ccc(OC)c(OC)c3)c2c1=O	.	.	191.2[activator]	167.6[activator]	.	.	.	.	.	.
CC(C)(C)NCC(O)COc1ccc(Br)cc1 (stereo not drawn)	.	.	.	.	/	/	/	/	/	/
Cc1cc(N=Nc2ccccc2C(=O)O)c(C)c(C)c1O	?	.	.	.	/	/	/	/	/	/
S=C(NCc1ccccc1)N1CCCCC1	.	.	.	.	/	/	/	/	/	/
NC(=O)[C@@H]1CCNc2c(I)cc([N+](=O)[O-])cc2C(=O)N[C@@H](CCC(=O)O)C(=O)N[C@@H](CO)C(=O)N1	.	.	404[activator]	.	/	/	/	/	/	/	RGS-Gao=108
CC(C)(C)Nc1nc(Oc2ccc(=O)n(-c3ccccc3)n2)nc(N2CCOCC2)n1	/	/	/	/	.	.	.	.	.	.
CCOC(CNC(=O)c1cccn2c(=O)c3cc(Cl)ccc3nc12)OCC	48.1	.	.	.	.	.	.	.	.	.	RGS-Gao=51.8
CC(=O)Nc1nc(COc2ccccc2)cs1	.	.	.	.	/	/	/	/	/	/
COC(=O)c1ccc(NC(C(=O)OC)C(C)C)c([N+](=O)[O-])c1 (stereo not drawn)	.	.	.	.	/	/	/	/	/	/
COc1cccc(-c2cnc(NCc3cc(Cl)ccc3O)n2C)c1	160[activator]	.	.	.	/	/	/	/	/	/	RGS-Gao=117
CC(OC(=O)c1cc(S(=O)(=O)Nc2ccc(F)cc2)ccc1Cl)C(=O)Nc1ccc2c(c1)OCCO2 (stereo not drawn)	.	.	.	.	/	/	/	/	/	/
COc1ccc(C)cc1-n1nnnc1SCC1CCCO1 (stereo not drawn)	21	16	17	26	.	.	.	.	.	.
COc1ccc(NC(=S)N2CCN(C(c3ccccc3)c3ccccc3)CC2)cc1OC	.	.	185[activator]	.	.	.	.	.	.	.	RGS-Gao=105
Cn1c(-n2c(CCCN3C(=O)c4ccccc4C3=O)nc3ccccc3c2=O)nc2ccccc21	.	.	.	180[activator]	.	.	.	.	.	.
Fc1ccc(C2=NNC(=NCc3ccccc3)SC2)cc1F	.	.	.	.	/	/	/	/	/	/
COc1cc(OC)c(N(C)S(=O)(=O)c2cccc(C(=O)OCC(=O)c3c[nH]c4ccccc34)c2)cc1Cl	.	.	24	.	.	.	.	.	.	.	RGS-Gao=89
SMILES	RGS7-Gao	RGS8-Gao	RGS16-Gao	RGS4-Gao reg	Avidin counter	RGS8-Gao single	RGS7-Gao confirm	RGS16-Gao conf	RGS4-Gao single	RGS19-Gao single	others
COC(=O)CNC(=O)Cn1cnc2sc(C)c(S(=O)(=O)N3CCC(C)CC3)c2c1=O	.	.	.	.	/	/	/	/	/	/
COC(=O)C1=C(C)N=c2s/c(=C3\C(=O)Nc4ccccc43)c(=O)n2C1c1ccccc1 (stereo not drawn)	.	.	179[activator]	.	.	.	.	.	.	.	RGS-Gao=118
NC(=O)c1ccc(Nc2ccc([N+](=O)[O-])cc2[N+](=O)[O-])cc1	?	.	.	.	/	/	/	/	/	/
COc1cc2c(cc1NC(=O)CSc1nnc(Cc3cccs3)n1C)oc1ccccc12	248[activator]	.	314[activator]	315[activator]	.	.	.	.	.	.
O=[N+]([O-])C(=C1SCCS1)C(=C(Cl)Cl)N1CCCCC1	.	.	.	.	/	/	/	/	/	/
O=C(Nc1ccccc1F)c1ccc(COc2ccc(Cl)cc2Cl)o1	.	.	.	.	/	/	/	/	/	/
Cc1nn(CCCC(=O)N2CCN(c3ccc(F)cc3)CC2)c(C)c1[N+](=O)[O-]	19	18	15	25	.	.	.	.	.	.
CCC(C)c1ccccc1NC(=O)c1cccnc1 (stereo not drawn)	.	.	.	.	/	/	/	/	/	/
CN(CCO)CC(O)Cn1cnc2c1c(=O)n(C)c(=O)n2C (stereo not drawn) (tested in a mixture with another compound)	.	.	.	.	/	/	/	/	/	/
Cc1ccc(C(C(=O)NC2CCCCC2)N(CC2CCCO2)C(=O)CNC(=O)c2ccco2)cc1 (stereo not drawn)	.	.	.	.	/	/	/	/	/	/
CCOc1ccc(S(=O)(=O)N/N=C(\C)Cc2ccc(OC)cc2)cc1	?	.	.	.	/	/	/	/	/	/
CC1=C(C(=O)OC(C)C)C(c2cccc(F)c2)N2C(=O)C(C)SC2=N1 (stereo not drawn)	/	/	/	/	.	.	.	.	.	.
Cc1nc2c3ccccc3nc(NNC(=O)CCC(=O)NC(C)C)n2n1	.	.	4.1	.	.	.	.	.	.	.	RGS-Gao=89
O=C(NCc1ccccc1)C1CCC1	.	.	14	.	.	.	.	.	.	.	RGS-Gao=96
FC(F)(F)c1cc(N2CCNCC2)c2ccccc2n1	?	.	.	.	/	/	/	/	/	/
Cc1ccn2c(=O)nc(SCc3cccc(C(F)(F)F)c3)nc2c1	.	.	.	.	/	/	/	/	/	/
O=C(NCc1ccco1)c1ccc2snnc2c1	188[activator]	.	.	.	.	.	.	.	.	.	RGS-Gao=114
CCOC(=O)CNNC(=O)Nc1ccc(Cl)c(Cl)c1	.	152.5[activator]	326.4[activator]	.	.	.	.	.	.	.	RGS-Gao=123.2
CC(=O)c1ccc(S(=O)(=O)N2Cc3ccccc3CC2C(=O)O)cc1 (stereo not drawn)	?	.	.	.	/	/	/	/	/	/

From PubChem BioAssay
